Compound activity: PubChem BioAssay, National Center for Advancing Translational Sciences (NCATS)
FLuc modulator – counter-screen for miR-21 project: firefly luciferase inhibitors or activators. P08659. purified FLuc, Km substrates, luminescence inhibition. Potency, µM (highest dose often 57.5 µM), inactives show top-dose activity change, negative = inhibition, most hits filed as inhibitors. 360,000 compounds, 6.9% hits;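 further: plate controls were vehicle for no effect and reference inhibitor for full effect; nearly all actives have a fitted effect of over 55% in size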
Target sequence (P08659 whole entry, looked up): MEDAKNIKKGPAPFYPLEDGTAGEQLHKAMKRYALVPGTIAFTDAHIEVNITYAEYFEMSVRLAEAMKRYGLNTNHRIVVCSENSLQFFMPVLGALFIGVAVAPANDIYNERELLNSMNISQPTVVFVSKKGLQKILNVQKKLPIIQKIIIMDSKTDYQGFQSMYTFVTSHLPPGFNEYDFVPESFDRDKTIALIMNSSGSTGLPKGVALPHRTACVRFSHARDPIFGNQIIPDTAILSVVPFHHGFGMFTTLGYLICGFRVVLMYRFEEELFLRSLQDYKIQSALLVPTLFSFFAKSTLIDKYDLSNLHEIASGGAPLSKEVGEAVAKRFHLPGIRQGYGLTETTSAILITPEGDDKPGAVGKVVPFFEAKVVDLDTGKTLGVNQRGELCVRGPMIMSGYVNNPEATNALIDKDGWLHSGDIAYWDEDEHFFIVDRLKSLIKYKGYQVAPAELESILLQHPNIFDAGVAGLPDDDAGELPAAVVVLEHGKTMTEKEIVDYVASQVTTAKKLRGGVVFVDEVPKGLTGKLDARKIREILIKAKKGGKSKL
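Purified P. pyralis luciferase (10nM final) with 10uM D-luciferin and 10uM ATP (Km levels) in 50mM Tris acetate pH 7.5, 10mM Mg acetate, 0.01% Tween-20, 0.05% BSA; qHTS 6-point titration, ~60 µM downward; luminescence read.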
SMN2 splice enh – SMN2 splice variant enhancement | 210,000 compounds, 2.8% hits | Potency, µM (series often up to 46.1 µM), inactives show at the highest dose activity change, positive = activation, usual class: activators | AID 1458 | HEK293 SMN2-luciferase splicing reporter, luminescence, 30-36 h; further: % of control where 0% means no effect; nearly all actives have a fitted effect of over 55% in size
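qHTS luciferase splicing reporter: luminescence rises when SMN2 exon 7 is included in transfected HEK293 cells. Compound exposure lasted 30-36 h at 37C, with 4.5 mM final sodium butyrate as control, followed by a ONE-Glo read.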
Luc counter – counter-screen: inhibitors of Kinase-Glo firefly luciferase | 200,000 compounds, 0.28% hits | Potency, µM (titrated, usually from 38.3 µM), inactives show top-dose activity change, negative = inhibition, usual class: inhibitors | Q27757 | AID 1379 | Kinase-Glo luciferase, ATP luminescence, 8 min; further: on the % scale 0 is the no-effect control and ±100 the full control effect; nearly all actives have a fitted effect of over 60% in size
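Compounds were added to a substrate mix at pH 7.2 (50 mM imidazole, 10 uM ATP, within the enzyme's linear range), followed by Kinase-Glo detection reagent; luminescence was measured after 8 minutes at ambient temperature.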
Rab9 prom act – activators of Rab9 promoter. Huh7 Rab9 promoter-luciferase reporter, luminescence, 24 h. Potency, µM (highest dose often 9.22 µM), for the others: top-dose activation, negative = inhibition, actives largely listed as activators. 320,000 compounds, 2.8% hits; further: % of control where 0% means no effect; nearly all actives have a fitted effect of over 60% in size
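Promoter activation is measured as luciferase luminescence in Huh7 cells stably transfected with a Rab9 promoter–luciferase construct, following 24 h compound exposure at 37 °C and 10 min reagent incubation at ambient temperature.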
ELG1 genotoxic – genotoxicity induction in ELG1-luciferase HEK293T cells; Potency, µM (highest dose often 46 µM), for inactives: at the highest dose activity change, positive = activation, actives largely listed as activators; AID 504466; 330,000 compounds, 1.3% hits; HEK293T ELG1-luciferase reporter, luminescence, 16 h; further: % of control where 0% means no effect; nearly all actives have a fitted effect of over 60% in size
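HEK293T cells expressing luciferase-tagged ELG1 were exposed to compound or DMSO vehicle for 16 hr at 37 °C and 5% CO2. Luciferase activity was then measured with ONE-Glo after 30 min at room temperature.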
NPC1 promoter act – activators of NPC1 promoter; AID 485313; Potency, µM (doses to about 9.22 µM), without a hit: at the top dose activation, hits mostly activators; Huh7 NPC1 promoter luciferase reporter, 24 h; 320,000 compounds, 2.4% hits; further: % of control where 0% means no effect; nearly all actives have a fitted effect of over 60% in size
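Cells: Huh7 expressing luciferase under the NPC1 promoter, 1500/well. Seeded 2 h, compound added, incubated 24 h at 37 °C. Luciferase reagent, 10 min ambient, then luminescence.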
* hit, by the source's call; [ ] = remark or other dose. A selection: hits, their analogues and other compounds. The true share with any hit is near 7.4%. The call rests on the fitted dose curve; in most records, active means well fitted curve in the direction sought with a large enough effect; inconclusive means small, poorly fitted or top-dose-only effect, or another doubt; inactive means no such curve, though single readings can be large; an effect the other way counts as inactive or inconclusive. Potency means the concentration at half of the fitted maximal effect.

For O=C(Cc1nc2ccccc2[nH]1)c1ccc([N+](=O)[O-])cc1 the results were FLuc modulator 15.1µM*, Rab9 prom act inconclusive, ELG1 genotoxic inconclusive and NPC1 promoter act 3.16µM*.
COc1ccccc1NC(=O)CSc1nnc(-c2ccncc2)o1 was read as FLuc modulator -10.3%, SMN2 splice enh inconclusive, Luc counter -9.0%, Rab9 prom act -3.4%, ELG1 genotoxic 8.2% and NPC1 promoter act -1.8%.
For NS(=O)(=O)c1ccc(Nc2nc(-c3ccc(O)cc3)cs2)cc1 the results were FLuc modulator -4.6%, SMN2 splice enh inconclusive, Luc counter -2.3%, Rab9 prom act -1.7%, ELG1 genotoxic 1.3% and NPC1 promoter act -1.3%.
Cc1c(C(=O)Nc2ccncc2)oc2ccccc12 was read as FLuc modulator 19µM*, SMN2 splice enh -23.8%, Luc counter -12.6%, Rab9 prom act 14.0%, ELG1 genotoxic inconclusive and NPC1 promoter act 15.5%.
O=C(COc1ccc(Cl)cc1Cl)Nc1ccc(-c2ccc(N3CCOCC3)nn2)cc1 was read as FLuc modulator 1.9%, Rab9 prom act inconclusive, ELG1 genotoxic 5.0% and NPC1 promoter act inconclusive.
Cc1cnc(CNc2nc(-c3ccc(C(=O)N(C)C)cc3)nc3ccccc23)cn1 was read as SMN2 splice enh inconclusive and Luc counter -29.7%.
Cc1ccc(C(=O)COC(=O)c2cc(-c3ccc(Cl)cc3)nc3ccccc23)cc1 was read as FLuc modulator -9.9% and SMN2 splice enh 3.5%.
`COc1ccc(CCNC(=O)Cn2nnc(-c3ccc(N(C)C)cc3)n2)cc1OC` gave FLuc modulator 16.9µM*, SMN2 splice enh -57.3%, Luc counter -0.5%, Rab9 prom act -0.4%, ELG1 genotoxic -0.2% and NPC1 promoter act -0.2%.
Screening COc1cc(NC(=O)c2csc(N)n2)cc(C(=O)Nc2cccc(C(F)(F)F)c2)c1 returned FLuc modulator inconclusive, Rab9 prom act -21.5%, ELG1 genotoxic -14.4% and NPC1 promoter act 20.8%.
Screening c1ccc(-c2cn(C[C@H]3CC[C@@H]([C@@H]4CC[C@H](Cn5cc(-c6ccccc6)nn5)O4)O3)nn2)cc1 returned FLuc modulator -17.9%, Rab9 prom act 6.0%, ELG1 genotoxic 0.3% and NPC1 promoter act -2.7%.
For COc1cc(NC(=O)CN2CCCN(Cc3cccc(F)c3)S2(=O)=O)cc(OC)c1 the results were FLuc modulator -0.4%.
Cc1ccc(O)c(NC(=O)CCC2CCCCC2)c1 was read as FLuc modulator 7.57µM*, SMN2 splice enh 17.3%, Luc counter -13.4%, Rab9 prom act 24.3%, ELG1 genotoxic inconclusive and NPC1 promoter act inconclusive.
For Cc1cc(C(=O)O)ccc1N=Cc1c(O)ccc2ccccc12 the results were FLuc modulator 0.757µM*, Rab9 prom act -4.4%, ELG1 genotoxic 0.6% and NPC1 promoter act 9.8%.
CC(=O)COc1cccc2ccc(/C=C/c3ccc(Br)s3)nc12 was read as FLuc modulator 19µM*, Rab9 prom act inconclusive, ELG1 genotoxic -5.4% and NPC1 promoter act inconclusive.
For O=C(Nc1cnn(C23CC4CC(CC(C4)C2)C3)c1)c1cnn2cccnc12 the results were FLuc modulator 2.13µM*, Luc counter 0.6%, Rab9 prom act 0.447µM*, ELG1 genotoxic inconclusive and NPC1 promoter act 0.562µM*.
`Cc1cc2c(cc1NS(=O)(=O)c1cccc(C#N)c1)n(C)c(=O)c(=O)n2C` gave FLuc modulator 3.3%.
Cc1ccc(CC(=O)Nc2ccc(C(=O)N3CCCCC3)cc2)cc1 was read as FLuc modulator 2.6%, Rab9 prom act 1.3%, ELG1 genotoxic -5.2% and NPC1 promoter act 7.1%.
Screening CCN(CC)CCNC(=O)c1ccc2c(=O)n3nc(Nc4cccc(Cl)c4C)sc3nc2c1 returned FLuc modulator -2.0%.
For COc1ccc(C(=O)Nc2cc3c4c(c2)C(C)C(=O)N4CCC3)cc1OC (stereo not given) the results were FLuc modulator 1.9%, Rab9 prom act 1.6%, ELG1 genotoxic inconclusive and NPC1 promoter act -3.5%.
Screening COc1ccccc1NC(=O)N1CCC(c2nc3cc(C)c(C)cc3[nH]2)CC1 returned FLuc modulator inconclusive, SMN2 splice enh 12.3%, Luc counter -4.7%, Rab9 prom act -26.4%, ELG1 genotoxic inconclusive and NPC1 promoter act -7.6%.
Screening COCCn1c(-c2cc(OC)c(OC)c(OC)c2)nc2oc3ccccc3c(=O)c2c1=O returned FLuc modulator -0.4%, SMN2 splice enh 14.1µM*, Luc counter -5.1%, Rab9 prom act 2.0%, ELG1 genotoxic -8.6% and NPC1 promoter act -0.8%.
For CC1=Nc2ccc3ccccc3c2C1(C)C the results were FLuc modulator -18.5%, SMN2 splice enh 4.5%, Luc counter 2.4%, Rab9 prom act -2.1%, ELG1 genotoxic -1.1% and NPC1 promoter act -4.1%.
For O=C(Nc1ccsc1C(=O)O)c1ccc(Cl)cc1 the results were FLuc modulator 8.49µM*, Rab9 prom act 3.98µM*, ELG1 genotoxic 23.1µM* and NPC1 promoter act 2.82µM*.
For CCOC(=O)Cc1csc(NC(=O)c2cc3c(s2)CCCC3)n1 the results were FLuc modulator 1.35µM*, SMN2 splice enh -1.5%, Luc counter 6.6%, Rab9 prom act 0.562µM*, ELG1 genotoxic inconclusive and NPC1 promoter act 1.41µM*.
For CCOC(=O)C1C(=O)CC(C)(O)C(C(=O)OCC)C1c1ccc(C)s1 (stereo not given) the results were FLuc modulator 6.4%[2.3 µM], SMN2 splice enh 21.5%, Luc counter 4.5%, Rab9 prom act inconclusive, ELG1 genotoxic 2.2% and NPC1 promoter act 4.47µM*.
`Cc1ccc(-n2[nH]c(C)c(/C=N/Nc3ccc([N+](=O)[O-])cc3[N+](=O)[O-])c2=O)cc1C` gave FLuc modulator 13.5µM*, SMN2 splice enh -72.6%, Luc counter inconclusive, Rab9 prom act -17.1%, ELG1 genotoxic -13.3% and NPC1 promoter act -3.0%.
O=C(CSc1nc2ccccc2n1-c1ccccc1)Nc1ncc(Cl)cc1Cl was read as FLuc modulator -3.1%, SMN2 splice enh 4.47µM*, Luc counter 2.0%, Rab9 prom act 18.5%, ELG1 genotoxic -9.6% and NPC1 promoter act 3.2%.
Cc1cccc(Oc2ccc(N)cc2)c1 was read as FLuc modulator -14.9%, SMN2 splice enh 3.3%, Luc counter -2.7%, Rab9 prom act 14.5%, ELG1 genotoxic inconclusive and NPC1 promoter act 0.6%.
`COc1ccccc1NC(=O)c1cc2cc(Br)ccc2oc1=N` gave FLuc modulator 4.78µM*, Rab9 prom act -1.4%[1.84 µM], ELG1 genotoxic 2.2% and NPC1 promoter act 26.2%.
